ATXN viability: viability counter-screen for ATXN expression inhibitors. S2 cells (HEK-293 line with an ATXN2-luciferase reporter) viability, CellTiter-Fluor protease fluorescence, 24 h. Potency, µM (top dose mostly 56.7 µM), most hits filed as cytotoxic. hit rate 0.49% among 400,000. AID 651635; further: nearly all actives have a fitted effect of over 40% in size
TDP1 cell CPT: growth inhibition of DT40 Tdp1-/-;hTDP1 cells with camptothecin (screen for TDP1 inhibitors) | chicken DT40 Tdp1-/-;hTDP1 cells + 20 nM CPT, ATP luminescence, 48 h | AID 686979 | Potency, µM (titrated, usually from 46.2 µM), for the others: at the highest dose activity change, negative = growth inhibition, usual class: inhibitors | hit rate 12% among 420,000; further: on the % scale 0 is the no-effect control and ±100 the full control effect; nearly all actives have a fitted effect of over 55% in size
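Chicken DT40 Tdp1-/- cells stably complemented with human TDP1 were seeded at 400 cells/well in medium containing 20 nM camptothecin, exposed to pin-transferred compounds, and grown at 37 °C for at least 48 hr. Viability was read as ATP luminescence.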
TGFb inhibitor: inhibitors of TGF-b signaling. hit rate 1.2% among 410,000. HepG2 CAGA-GFP TGF-b/SMAD3 reporter, GFP fluorescence, 18 h; TGF-beta stimulated, 500 pg/mL final. AID 588855. Potency, µM (titrated, usually from 46.1 µM), without a hit: top-dose activity, negative = inhibition, actives largely listed as inhibitors; further: on the % scale 0 is the no-effect control and ±100 the full control effect; nearly all actives have a fitted effect of over 65% in size
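Smad-responsive CAGA-GFP expression was quantified in HEPG2 cells exposed to compounds and 500 pg/mL final TGF-beta for 18 h at 37 degrees C; unstimulated wells defined full inhibition.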
TDP1 cell noCPT: qHTS for Inhibitors of human tyrosyl-DNA phosphodiesterase 1 (TDP1): qHTS in cells in absence of CPT. AID 686978, 2013. Potency, µM (titrated, usually from 46.2 µM), inactives show at the top dose activity change, negative = growth inhibition, hits mostly inhibitors. DT40 Tdp1-/- hTDP1 cells, no CPT, ATP luminescence, 48 h. hit rate 15% among 420,000; further: on the % scale 0 is the no-effect control and ±100 the full control effect; nearly all actives have a fitted effect of over 55% in size
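Camptothecin absent (DMSO only). Human TDP1-complemented DT40 knockout cells, 400 cells/well, 37 °C for minimum 48 hr; ATP measured via CellTiter-Glo, 30 min dark incubation, luminescence.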
ATXN2 expr inh: inhibitors of ATXN2 expression. hit rate 0.72% among 360,000. Potency, µM (series often up to 57 µM), inactives show at the top dose activity change, negative = inhibition, most hits filed as inhibitors. HEK-293 ATXN2-luciferase reporter, luminescence, 24 h; further: on the % scale 0 is the no-effect control and ±100 the full control effect; nearly all actives have a fitted effect of over 55% in size
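qHTS (up to 57 uM final) was run with 24 h compound exposure of reporter cells at 37 °C. Each well was multiplexed: SteadyGlo luminescence measured ATXN2-luciferase expression after a fluorogenic Gly-Phe-AFC viability readout (25 uM final).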
HepG2 tox: HepG2 cytotoxicity, counter-screen for TGF-b inhibitors; HepG2 CAGA-GFP viability, ATP luminescence, 18 h; hit rate 0.76% among 410,000; Potency, µM (top dose mostly 46.1 µM), without a hit: top-dose activity change, negative = cytotoxicity, actives largely listed as cytotoxic
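CellTiter-Glo luminescence gave cytotoxicity after 18 hours at 37 degrees C. The cells were HepG2 CAGA-GFP in 1% FBS DMEM, stimulated with 500 pg/mL TGF-beta after compound addition. %Activity was normalised to no-cell wells (complete cell-killing) and DMSO (no toxicity), and curves were fitted and classified.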
The depositor's hits bear a star; i = inactive; ? = inconclusive; . = no result given; [ ] = another dose, or the depositor's remark. In the library only some 17% were active in any assay of this set; here they are far more common. The call rests on the fitted dose curve; in most records, active means well fitted curve in the direction sought with a large enough effect; inconclusive means small, poorly fitted or top-dose-only effect, or another doubt; inactive means no such curve, though single readings can be large; an effect the other way counts as inactive or inconclusive. Potency means the concentration at half of the fitted maximal effect.

SMILES	ATXN viability	TDP1 cell CPT	TGFb inhibitor	TDP1 cell noCPT	ATXN2 expr inh	HepG2 tox
COc1ccc(-c2cc(C(C)=O)c(C)n2CCC(=O)NCc2ccc(F)cc2)cc1	.	?	-13.8%	?	.	-3.8%
CC1(C)CC(=O)C(N=Nc2ccc(C(F)(F)F)cc2[N+](=O)[O-])=C(O)C1	?	29.1µM*	12.6µM*	23.1µM*	?	-57.2%
COc1ccc(NC(=O)/C(C#N)=C/c2ccc(Sc3nncn3C)c([N+](=O)[O-])c2)cc1	?	16.4µM*	?	25.9µM*	-22.4%	-60.6%
CN(CCc1ccccc1)C(c1ccnc2ccccc12)c1nnnn1-c1ccc2c(c1)OCCO2 (configuration not stated)	?	?	.	16.4µM*	?	.
Cc1ccc(C(=O)NCc2ccccc2CN2CCCC2)cc1S(=O)(=O)N1CCOCC1	i	?	2.7%	1.9%	7.6%	-0.1%
COc1cc2c(cc1OC)-c1cc(Nc3ccccc3C)nc(=O)n1CC2	i	-5.7%	5.4%	-6.8%	55.1%	-6.3%
CC(C)C[C@H]1CN([C@@H](CC(C)C)CN2CCC[C@H]2CN2C(=O)C(=O)NC[C@@H]2Cc2ccc(O)cc2)C(=O)C(=O)N1CCc1ccccc1	i	?	.	?	6.6%	.
O=C(NCCC1=CCCCC1)c1ccc(Cl)c(S(=O)(=O)N2CCCCC2)c1	i	16.4µM*	?	23.1µM*	0.0%	-22.2%
Cc1ccc(NC(=O)c2cc(Cl)nc3ccccc23)cc1	.	-5.8%	-5.3%	-6.2%	.	-0.5%
O=C(NCc1ccncc1)c1cnn(-c2nccc(-c3cc4ccccc4o3)n2)c1C1CC1	?	?	.	-28.0%	.	.
O=C(NC1CC1)C1=NOC(CNc2ncc(C(F)(F)F)cc2Cl)C1 (configuration not stated)	i	-0.2%	12.5%	-11.5%	-5.5%	2.0%
CCOc1ccc(-n2nc(CO)c(C(=O)NCCCc3ccccc3)n2)cc1	.	14.6µM*	?	23.1µM*	.	-28.1%
CN(Cc1nccn1C)C(=O)CC1C(=O)NCCN1Cc1ccccc1C(F)(F)F (configuration not stated)	i	?	3.4%	-4.5%	12.4%	-4.9%
COCCCNC(=O)CSC1=Nc2ccccc2C2=NC(CCC(=O)NCc3ccccc3OC)C(=O)N12 (configuration not stated)	.	16.4µM*	-27.1%	18.4µM*	.	-16.9%
Cc1cccc(-n2c(=S)[nH]c3sc4c(c3c2=O)CCc2ccccc2-4)c1	i	9.2µM*	61.8%	6.51µM*	2.0%[11.3 µM]	-22.0%
N#C/C(=C\c1ccc(N2CCCCC2)o1)C(N)=O	i	-1.4%	60.0%	-15.9%	41.9%	-4.5%
O=C(c1nc2ncccn2n1)N1CCOc2ccc(C(O)C(c3ccccc3)c3ccccc3)cc2C1 (configuration not stated)	i	?	.	-45.9%	.	.
CCn1c(=NC(=O)c2cccc(N3C(=O)CCC3=O)c2)sc2c(OC)ccc(OC)c21	i	-25.5%	-7.9%	18.4µM*	5.1%	-9.9%
O=C(NCCNC(=O)c1ccc(-c2cc(Cl)ccc2Cl)o1)c1cnccn1	i	?	1.0%	20.6µM*	.	4.5%
CCOC(=O)C1CCCN(C(=O)c2cc(F)ccc2C)CC1 (configuration not stated)	i	9.7%	4.7%	0.3%	-3.0%	3.2%
CCOc1ccc(/C=N/Nc2ccc(Cl)nn2)c(O)c1	i	1.16µM*	?	0.581µM*	?	-25.9%
Cc1c(Cl)cccc1NC(=O)Nc1ccc2snnc2c1	i	14.6µM*	?	18.4µM*	?	-35.8%
Cc1ccc(NC(=O)c2oc3ccccc3c2COC(C)C)cc1S(=O)(=O)N1CCOCC1	?	18.4µM*	-8.0%	23.1µM*	-12.7%	-3.2%
O=C(CNc1cccc([N+](=O)[O-])c1)N/N=C/c1ccc([N+](=O)[O-])o1	i	2.91µM*	7.08µM*	2.59µM*	?	-57.3%
COCCN(C(=O)Cc1ccc(OC)c(OC)c1)c1nc(-c2cc(OC)ccc2OC)cs1	i	18.4µM*	-7.2%	?	-9.4%	1.9%
SMILES	ATXN viability	TDP1 cell CPT	TGFb inhibitor	TDP1 cell noCPT	ATXN2 expr inh	HepG2 tox
CSc1ccc(C2c3[nH]c4ccccc4c3CCN2C(=O)CCC2CCCC2)cc1 (configuration not stated)	.	?	-13.2%	?	.	-36.1%
CSc1ccc(/C=N/NC(=O)CNc2cccc3ccccc23)cc1	i	-3.4%	-5.5%	5.8%	-20.1%[11.3 µM]	-36.5%
COc1ccc(NC(=O)CN2C(=O)COc3ccc(S(=O)(=O)N4CCCCC4)cc32)cc1OC	?	?	0.9%	?	1.7%	13.3%
CCC1CCCCN1CCCNC(=O)CN1C(=O)COc2ccccc21 (configuration not stated)	i	4.6%	-5.5%	22.0%	0.3%	-6.7%
Cc1ccc(-c2cc(C(=O)NCC(c3ccccc3)N(C)C)c3ccccc3n2)o1 (configuration not stated)	i	?	-6.0%	?	0.0%	-18.5%
O=C(Nc1ccc(Cl)cc1)c1cc(S(=O)(=O)Nc2ccccn2)ccc1Cl	i	?	?	16.4µM*	-3.3%	-14.8%
COC(=O)Cc1c(C)c2ccc(OC3CCCCC3=O)cc2oc1=O (configuration not stated)	i	-25.2%	11.6%	-3.0%	32.5%	8.4%
COc1ccc(C(=O)NCCc2nnc3ccc(SCC(=O)Nc4cc(C)on4)nn23)cc1	i	-8.2%	-14.1%	-25.9%	-5.2%	1.3%
Cc1ccc(Cl)cc1N1CCN(C(=O)COc2ccc(S(=O)(=O)NC(C)C)cc2)CC1	?	13µM*	?	18.4µM*	?	-27.4%
O=C1c2ccccc2C(c2nnnn2Cc2ccccc2)N1C1CC1 (configuration not stated)	i	4.5%	.	-6.8%	15.4%	.
Cn1cc(-c2nnnn2-c2cccc(C(F)(F)F)c2)c(C(F)(F)F)n1	i	-18.7%	-6.5%	-21.7%	-5.1%	-13.2%
CCc1cc(C(=O)N2CCCC(C(=O)c3cccc4ccccc34)C2)n(C)n1 (configuration not stated)	?	?	-10.1%	14.6µM*	-17.0%	-24.1%

Compound activity deposited in PubChem by National Center for Advancing Translational Sciences (NCATS).
